Screening results (PubChem BioAssay)
D3 ag = activates the human D3 dopamine receptor; P35462; D3R DiscoveRx beta-arrestin cells, luminescence, 90 min; max activation, %; 410,000 compounds, 0.58% hits; AID 652048; in the data active = max activation above about 30%
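Agonist mode: compounds and dopamine controls were applied to plated cells for 90 min at 37 degrees C after an overnight attachment at 1500 cells/well. Luminescent read-out followed 30 - 60 minutes at room temperature with DiscoveRx detection reagent.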
TRPML1 agonist = agonists of human TRPML1 channel; TRPML1-expressing cells, Ca2+ dye fluorescence, FDSS; activation, % (test concentration not listed); 410,000 compounds, 0.12% hits; Q9GZU1; in the data active = activation above about 50%; inconclusive = mostly about 30% to 49%
Target sequence (Q9GZU1 whole entry, looked up): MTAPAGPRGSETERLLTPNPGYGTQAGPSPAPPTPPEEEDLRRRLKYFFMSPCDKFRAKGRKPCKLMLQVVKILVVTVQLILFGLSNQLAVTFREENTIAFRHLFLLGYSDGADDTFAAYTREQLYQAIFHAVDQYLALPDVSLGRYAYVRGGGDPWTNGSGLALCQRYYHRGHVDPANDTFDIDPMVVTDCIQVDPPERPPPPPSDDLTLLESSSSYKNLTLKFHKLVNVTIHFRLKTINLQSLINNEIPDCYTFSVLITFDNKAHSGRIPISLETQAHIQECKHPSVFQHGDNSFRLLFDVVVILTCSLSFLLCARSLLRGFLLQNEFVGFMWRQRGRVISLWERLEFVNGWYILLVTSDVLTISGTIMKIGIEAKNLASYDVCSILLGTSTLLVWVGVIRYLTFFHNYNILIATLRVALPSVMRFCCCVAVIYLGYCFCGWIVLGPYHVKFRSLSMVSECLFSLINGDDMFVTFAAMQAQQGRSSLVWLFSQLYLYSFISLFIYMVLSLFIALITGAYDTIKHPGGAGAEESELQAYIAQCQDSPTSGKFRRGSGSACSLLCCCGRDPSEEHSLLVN
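In this qHTS format, compounds were pin-transferred onto Ca8-dye-loaded TRPML1-DL cells induced with Tet overnight, and intracellular Ca2+ fluorescence was recorded kinetically for 110 s after a 10 s baseline. A subsequent 4uM final 54-4 (EC80) addition followed by a second 110 s read served as the antagonist phase.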
D3 antag = D3 dopamine receptor (human) antagonism | P35462 | D3R cells, DiscoveRx beta-arrestin luminescence, antagonist mode; hits give low values | max response, negative = inhibition, % | 360,000 compounds, 2.5% hits | AID 652054; in the data active = max response below about -50%; inconclusive = no clear call, values can overlap the other calls
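Cells expressing the human receptor were seeded at 1500 cells/well, incubated overnight at 37 degrees C in 5% CO2, then exposed to library compounds with dopamine controls for 90 minutes at 37 degrees C before luminescent detection.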
TRPML1 blocker = inhibitors of human TRPML1 channel; TRPML1-inducible cells, Ca2+ dye fluorescence, FDSS; hits give low values; inhibition of EC80 agonist-evoked calcium signal; activity change, negative = inhibition, % (no concentration beside the values); 390,000 compounds, 0.02% hits; in the data active = activity change below about -50%; inconclusive = between about -30% and that limit;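 also: stimulus is agonist 54-4 at its EC80 concentration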
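Tet-induced TRPML1-DL cells loaded with Ca8 no-wash calcium dye were read kinetically on FDSS. Compound addition was followed by EC80 agonist 54-4 (4 uM final); inhibition was read over 110 s.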
Of the large screens only hits and unclear results are named; the others gave an inactive call; ! = repeats disagree. Hits are enriched below; roughly 2.9% of the tested compounds scored in any of these assays.

COC(=O)/C=c1\sc2ncnn2c1=O	D3 antag -69
O=C(CCc1ccccc1)NNC(=S)NCc1ccc(Cl)cc1	none
O=C(Nc1ccccc1Cl)C(Cl)C(=O)c1ccccc1 (configuration not stated)	none
CC(C)(C)n1ncc2c(=O)n(Cc3ccc(F)cc3Cl)cnc21	none (no result: D3 ag, D3 antag)
Cc1cc(Cl)ccc1OCCCC(=O)NN	none
COc1cccc(/C=C/c2nc3ccccc3nc2/C=C/c2cccc(OC)c2OC)c1OC	none (no result: D3 ag, D3 antag, TRPML1 blocker)
CC(=O)Nc1nc(N)n(-c2ccccc2)n1	none
O=C1CCC(=O)N1CO	none (no result: TRPML1 agonist, D3 antag, TRPML1 blocker)
CCc1ccccc1NC(=O)Nc1cc(C(=O)NCc2cccc(F)c2)ccc1N1CCCC1	none (no result: D3 antag)
CCOC(=O)C1=CN(Cc2cccc(I)c2)S(=O)(=O)N(C)C1C (configuration not stated)	D3 antag -67
CCN(CC)CCC#CC(O)(c1ccccc1)C1CCCCC1 (configuration not stated)	D3 antag inconclusive
O=C(Cc1ccc(OCCc2ccccc2)cc1)NO	none (no result: D3 ag, D3 antag, TRPML1 blocker)
CC1(Cc2cccc(F)c2)C(=O)Nc2ccc(-c3cccnc3)cc21 (configuration not stated)	none (no result: TRPML1 blocker)
CCOC(=O)C1=C(SCC)c2cc3c(n2C1=O)CCCC3	D3 antag -57
Cc1ccc(/C=C/C(=O)c2ccc([N+](=O)[O-])o2)cc1	D3 antag -62
CC(=O)Nc1ccc(SCC(=O)N(C)C2CCS(=O)(=O)C2)cc1 (configuration not stated)	D3 antag -59
Cn1c(CSc2nc3ccccc3s2)nc2ccccc21	none
CCOC(=O)[C@H](CCc1ccccc1)N[C@@H](C)C(=O)N1CCC[C@@H]1C(=O)O	D3 ag 74
CCCCNCCCOc1cc(Cl)ccc1Cl	D3 antag inconclusive
O=[N+]([O-])c1cccc(/C=C/c2nc(C=Nc3ccccc3)c(O)o2)c1	D3 ag 31
Cc1ccc(CN(C(=O)COc2cccc([N+](=O)[O-])c2)c2ccccn2)o1	none (no result: D3 antag)
COc1cccc(NC(=S)N(CCCN2CCOCC2)C(C)c2cc3ccccc3o2)c1 (configuration not stated)	D3 antag -55
C1CCN(CCCNC2C3CC4CC(C3)CC2C4)C1 (configuration not stated)	D3 antag -53
CCOc1ccc(NC(=O)CN(C)C(=O)c2ccc(N3CCCC3)c([N+](=O)[O-])c2)cc1OCC	D3 antag -60
Clc1ccccc1N1CCN(c2ncnc3c2c(-c2ccccc2)cn3-c2ccccc2)CC1	TRPML1 agonist 59 (no result: D3 antag)
COc1cc(Br)c(/C=C/c2ccc3cccc(O)c3n2)cc1OC	none
Cc1ccc(CC(=O)NCCN2CCOCC2)cc1	D3 ag 58.0
NCCC[C@H](N)C(=O)O	none (no result: TRPML1 agonist, D3 antag, TRPML1 blocker)
CC1=CC(C)(C(Cl)(Cl)Cl)C(C)=CC1=NO (configuration not stated)	D3 antag -55
CC1CCN(CCCNC(=O)c2cc(Sc3ccc(F)cc3)nc3ccccc23)CC1	none (no result: D3 antag)
O=C1C2C3C=CC(C3)C2C(=O)N1/N=C/c1cc(Br)cc([N+](=O)[O-])c1O (configuration not stated)	D3 antag -68
CCCCn1c(SCC(=O)NCc2ccccc2)nc2ccc(N3CCOCC3)cc2c1=O	D3 ag 34.0
Cc1[nH]c(C)c(S(=O)(=O)Nc2cccc(Cl)c2C)c1C(=O)N1CCCCC1	D3 antag -51
COc1ccc(OC)c(NC(=O)CN(C)S(=O)(=O)c2ccc(C(=O)N3CCOCC3)s2)c1	none (no result: D3 antag)
CCOC(=O)c1c(NC(=O)CC2Nc3cc(C)c(C)cc3NC2=O)sc(C)c1C (configuration not stated)	D3 antag -57
Cc1ccc(NC(=O)NCCN2CCCCC2)cc1	none
C/C(=N\NC(=O)c1cccc(Br)c1)c1ccccn1	D3 antag -53
CCOc1ccc(CCN2C(=S)N([C@@H](Cc3ccc(O)cc3)CN3CCCC3CN3C(=S)NC[C@@H]3Cc3ccc(O)cc3)C[C@@H]2CC(C)C)cc1 (some centres not stated)	D3 antag -68
O=C(NC1CCCCC1)C(CCc1ccccc1)N1CCc2ccccc2C1 (configuration not stated)	D3 antag -59 (no result: TRPML1 blocker)
C/C(=N\NC(=O)c1cc(Br)ccc1O)c1ccccn1	none
O=C(/C=C/c1ccc(Cl)cc1)c1ccc([N+](=O)[O-])o1	D3 antag -101
COc1cc(Cl)c(C)cc1NC(=O)CC(c1ccc(F)cc1)N1Cc2ccccc2C1=O (configuration not stated)	none (no result: D3 antag)
COC(=O)c1sccc1NC(=O)NC1CCCCC1	D3 antag -51
Cc1c(Cl)cccc1NC(=O)c1ncn(-c2ccccc2)n1	none (no result: D3 antag)
CN1CCC(=C2c3ccccc3C=Cc3ccccc32)CC1	D3 antag -115 (no result: D3 ag)
COc1ccccc1/C=C/c1nc(C#N)c(NCc2ccccc2)o1	none (no result: D3 antag)
Cc1cc2nc(SCC(=O)N(C)C)c3c(c2cc1C)CCCC3	D3 antag -50
C=CCNc1nc(NC2CCN(C)CC2)c2cc(OC)c(OC)cc2n1	none (no result: D3 ag, D3 antag, TRPML1 blocker)
N#C/C(=C\c1ccc(Cl)cc1Cl)c1nc(-c2cccc(Cl)c2)cs1	none (no result: D3 antag)
COCCCNc1ncnc2c1sc1nc(-c3ccco3)c3c(c12)CC(C)(C)OC3	D3 ag 60
O=C(O)CSC1=NS(=O)(=O)c2ccccc21	none (no result: D3 ag, D3 antag, TRPML1 blocker)
Cc1ccc(NC(=O)C2CCC(CNS(=O)(=O)c3ccc4c(c3)CCCC(=O)N4)CC2)cc1F (configuration not stated)	none (no result: D3 antag)
Cc1ccc(-c2cc(NC(=O)COc3c(C)cc(C)cc3C)on2)cc1	none (no result: D3 antag)
COc1ccc(NC(=O)CN2CCCN(Cc3ccc(Cl)cc3)S2(=O)=O)cc1Cl	none (no result: D3 antag)
NC(=O)c1ccc(SCC(=O)NC2CCCCC2)c([N+](=O)[O-])c1	D3 antag -52
COC(C(=O)C(O)C(C)O)C1Cc2cc3cc(OC4CC(OC5CC(O)C(O)C(C)O5)C(O)C(C)O4)c(C)c(O)c3c(O)c2C(=O)C1OC1CC(OC2CC(OC3CC(C)(O)C(O)C(C)O3)C(O)C(C)O2)C(O)C(C)O1 (configuration not stated)	none (no result: D3 ag, D3 antag, TRPML1 blocker)
Cc1nc(N2CCc3ccccc3C2)[nH]c(=O)c1Cc1ccccc1	none
Cc1cc(-c2c(C)[nH]n(-c3ccc(Cl)cc3)c2=O)n[nH]1	D3 antag -60
COc1ccc(-c2cc(C(F)(F)F)n3nc(C(=O)O)c(Cl)c3n2)cc1OC	none (no result: D3 antag)
COc1cc(CN2CCC(C(=O)N3CCN(c4ccccc4F)CC3)CC2)cc(OC)c1OC	D3 antag -53
